Values joined by “and” are separate entries in the source; they are usually repeats but may differ in a detail not shown here. Equal entries are not always repeated.
Legend:
[1] = target: CDK3/Cyclin E (Homo sapiens) (UniProt P24864+Q00526); conditions: at 1 µM;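 further: each figure is a mean percent inhibition of the CDK3/cyclin E complex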
[2] = target: Cyclin-dependent kinase 4 (Homo sapiens) (UniProt P11802); conditions: at 0.1 µM
[3] = target: Cyclin-dependent kinase 4 (Homo sapiens) (UniProt P11802); conditions: at 1 µM
[4] = target: Cyclin-dependent kinase 5 (Homo sapiens) (UniProt Q00535); conditions: at 0.1 µM
[5] = target: Cyclin-dependent kinase 5 (Homo sapiens) (UniProt Q00535); conditions: at 1 µM
[6] = target: Cyclin-dependent kinase 6 (Homo sapiens) (UniProt Q00534); conditions: at 0.1 µM
[7] = target: Cyclin-dependent kinase 6 (Homo sapiens) (UniProt Q00534); conditions: at 1 µM
[8] = target: Dual specificity protein kinase CLK2 (Homo sapiens) (UniProt P49760); conditions: at 0.1 µM
[9] = target: Dual specificity protein kinase CLK2 (Homo sapiens) (UniProt P49760); conditions: at 1 µM
[10] = target: Dual specificity protein kinase CLK3 (Homo sapiens) (UniProt P49761); conditions: at 0.1 µM
Chain of Dual specificity protein kinase CLK3 (Homo sapiens) (P49761 whole entry, looked up): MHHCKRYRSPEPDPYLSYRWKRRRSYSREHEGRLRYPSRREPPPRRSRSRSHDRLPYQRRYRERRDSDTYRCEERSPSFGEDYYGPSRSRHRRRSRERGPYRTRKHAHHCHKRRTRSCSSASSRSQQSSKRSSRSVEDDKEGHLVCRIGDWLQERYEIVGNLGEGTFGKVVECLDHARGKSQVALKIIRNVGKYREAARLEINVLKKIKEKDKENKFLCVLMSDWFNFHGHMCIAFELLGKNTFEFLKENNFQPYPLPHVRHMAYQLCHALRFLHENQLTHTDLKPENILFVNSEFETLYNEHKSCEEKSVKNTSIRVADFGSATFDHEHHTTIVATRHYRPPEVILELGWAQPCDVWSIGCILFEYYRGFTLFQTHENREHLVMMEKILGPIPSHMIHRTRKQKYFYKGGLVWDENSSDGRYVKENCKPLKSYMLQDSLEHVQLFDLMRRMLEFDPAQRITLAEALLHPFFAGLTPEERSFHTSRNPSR

Chain of Cyclin-dependent kinase 5 (Homo sapiens) (Q00535 whole entry, looked up): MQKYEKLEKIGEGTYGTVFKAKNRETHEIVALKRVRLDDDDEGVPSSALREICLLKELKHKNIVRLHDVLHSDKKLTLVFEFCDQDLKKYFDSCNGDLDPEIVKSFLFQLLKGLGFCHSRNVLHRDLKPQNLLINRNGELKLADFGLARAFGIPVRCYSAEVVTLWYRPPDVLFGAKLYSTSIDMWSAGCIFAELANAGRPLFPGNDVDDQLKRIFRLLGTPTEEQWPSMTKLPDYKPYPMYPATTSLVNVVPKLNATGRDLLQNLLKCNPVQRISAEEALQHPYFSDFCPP
Chain of Cyclin-dependent kinase 4 (Homo sapiens) (P11802 whole entry): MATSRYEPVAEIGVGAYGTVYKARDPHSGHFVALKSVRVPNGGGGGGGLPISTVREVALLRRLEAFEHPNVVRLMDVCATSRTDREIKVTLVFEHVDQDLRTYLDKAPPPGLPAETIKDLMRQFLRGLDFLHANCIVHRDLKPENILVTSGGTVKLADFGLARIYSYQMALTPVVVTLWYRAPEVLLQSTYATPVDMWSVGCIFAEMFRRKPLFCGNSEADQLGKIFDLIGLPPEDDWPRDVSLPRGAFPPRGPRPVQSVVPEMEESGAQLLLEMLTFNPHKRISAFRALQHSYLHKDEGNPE
Chain of CDK3/Cyclin E (Homo sapiens) (P24864 whole entry, looked up): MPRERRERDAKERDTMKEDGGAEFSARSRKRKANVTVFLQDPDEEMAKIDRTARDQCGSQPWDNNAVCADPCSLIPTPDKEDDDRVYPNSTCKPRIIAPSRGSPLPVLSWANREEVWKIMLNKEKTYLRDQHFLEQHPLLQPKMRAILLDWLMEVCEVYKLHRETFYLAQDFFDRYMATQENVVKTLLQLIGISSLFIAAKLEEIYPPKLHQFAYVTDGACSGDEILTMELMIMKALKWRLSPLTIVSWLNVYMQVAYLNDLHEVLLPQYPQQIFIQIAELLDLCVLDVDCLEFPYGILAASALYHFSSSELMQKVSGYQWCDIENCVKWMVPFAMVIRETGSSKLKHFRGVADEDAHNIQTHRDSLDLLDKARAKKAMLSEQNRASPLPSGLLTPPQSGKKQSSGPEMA
Chain of CDK3/Cyclin E (Homo sapiens) (Q00526 whole entry, looked up): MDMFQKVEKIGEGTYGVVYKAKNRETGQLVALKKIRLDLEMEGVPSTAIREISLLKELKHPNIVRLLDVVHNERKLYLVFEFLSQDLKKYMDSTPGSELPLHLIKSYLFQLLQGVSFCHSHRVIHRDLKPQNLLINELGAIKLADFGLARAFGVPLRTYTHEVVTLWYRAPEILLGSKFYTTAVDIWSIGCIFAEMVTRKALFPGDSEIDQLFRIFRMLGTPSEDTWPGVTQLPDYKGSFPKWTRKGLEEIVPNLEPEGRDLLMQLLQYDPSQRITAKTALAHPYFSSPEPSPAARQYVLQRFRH
Chain of Cyclin-dependent kinase 6 (Homo sapiens) (Q00534 whole entry): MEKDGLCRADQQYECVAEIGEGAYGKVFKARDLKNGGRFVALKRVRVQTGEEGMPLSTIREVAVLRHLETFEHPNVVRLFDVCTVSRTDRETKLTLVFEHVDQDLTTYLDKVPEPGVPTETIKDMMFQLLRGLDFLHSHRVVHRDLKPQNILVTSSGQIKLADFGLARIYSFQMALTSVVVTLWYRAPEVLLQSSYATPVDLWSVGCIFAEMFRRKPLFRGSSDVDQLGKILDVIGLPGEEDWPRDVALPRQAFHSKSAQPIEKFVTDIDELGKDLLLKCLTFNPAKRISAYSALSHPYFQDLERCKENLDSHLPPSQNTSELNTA
Chain of Dual specificity protein kinase CLK2 (Homo sapiens) (P49760 whole entry, looked up): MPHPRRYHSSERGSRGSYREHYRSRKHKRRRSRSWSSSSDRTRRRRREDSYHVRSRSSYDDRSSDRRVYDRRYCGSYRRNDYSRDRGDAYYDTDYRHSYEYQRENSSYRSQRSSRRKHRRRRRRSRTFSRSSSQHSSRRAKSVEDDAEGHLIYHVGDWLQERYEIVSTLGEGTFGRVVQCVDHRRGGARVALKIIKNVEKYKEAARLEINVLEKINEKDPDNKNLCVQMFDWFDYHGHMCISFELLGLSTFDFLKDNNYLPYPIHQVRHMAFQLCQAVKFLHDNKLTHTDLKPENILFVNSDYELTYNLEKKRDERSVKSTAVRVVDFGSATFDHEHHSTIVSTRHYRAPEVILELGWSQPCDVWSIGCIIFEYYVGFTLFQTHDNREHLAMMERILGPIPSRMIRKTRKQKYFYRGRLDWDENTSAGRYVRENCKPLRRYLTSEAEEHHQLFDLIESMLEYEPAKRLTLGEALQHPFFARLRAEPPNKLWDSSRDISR

Row | Compound | inhibition [1] | inhibition [2] | inhibition [3] | inhibition [4] | inhibition [5] | inhibition [6] | inhibition [7] | inhibition [8] | inhibition [9] | inhibition [10]
1 | COC(=O)Nc1nc2ccc(Oc3ccc(NC(=O)Nc4cc(C(F)(F)F)ccc4F)cc3)cc2s1 | -0.71% | 0.7% | 2.02% | 0.77% | 1.66% | 0.38% | 2.05% | 0.47% | 3.04% | 0.06%
2 | Fc1cccc(COc2ccc(Nc3ncncc3C#Cc3ccccc3)cc2Cl)c1 | -2.37% | 2.27% | 2.61% | 1.02% | 1.31% | 3.3% | 2.89% | 1.45% | 2.09% | 2.41%
3 | N#Cc1cccc(Nc2ncc(-c3ccccc3)o2)c1 | 40.2% | 3.86% | 26.7% | 4.45% | 30.5% | 21.9% | 63% | 1.44% | 9.1% | 1.7%
4 | OCCCNc1nccc(-c2c(-c3ccc(F)cc3)nn3cc(C(F)(F)F)ccc23)n1 | 0.86% | 0.94% | 3.36% | 2.06% | 3.96% | 1.79% | 5.92% | 0.1% | 1.15% | 0.35%
5 | CCOc1ccc2c(-c3ccnc(Nc4cc(OC)cc(C(F)(F)F)c4)n3)cnn2n1 | 3.56% | 1.15% | 6.68% | 2.44% | 9.18% | 2.68% | 7.59% | 81.2% | 96.3% | 3.69%
6 | CN1CCC(C(=O)Nc2n[nH]c3nc(-c4ccc(O)cc4)c(Br)cc23)CC1 | 56.1% and 53.4% | 48% and 51.8% | 76.6% and 78.3% | 0.17% and 1.86% | 13.3% and 11.5% | 36.9% and 34.2% | 76.5% and 74% | 2.03% and 1.85% | 3.04% and 2.87% | -1.53% and 0.88%
7 | COc1cc(Nc2ncc(-c3ccccc3)o2)cc(OC)c1 | 6.13% | 3.96% | 14.9% | -0.03% | 6.57% | 4.07% | 29.8% | 2.97% | 2.12% | 0.59%
8 | c1cnn2ncc(-c3ccnc(NCCCN4CCOCC4)n3)c2c1 | -0.22% | 2.24% | 7.97% | 0.21% | 2.95% | -1.7% | 2.95% | 1.77% | 6.81% | 0.39%
9 | COC(=O)Nc1nc2cc(Oc3ccc(NC(=O)Nc4ccccc4)cc3)ccc2[nH]1 | -3.23% | 0.66% | 1.41% | 0.28% | 0.86% | 0.73% | -1.23% | 1.75% | -1.36% | 1.37%
10 | Fc1ccc(Nc2nccc(-c3c(-c4ccc(C(F)(F)F)cc4)nn4ncccc34)n2)cc1F | -0.37% | 2.28% | 2.36% | 0.28% | 0.64% | 1.44% | 1.37% | 2.15% | 1.63% | 2.2%
11 | CC(C)c1ccc(-c2cc(-c3c[nH]nc3-c3ccccn3)ccn2)cc1 | -1.28% | 1.25% | 1.46% | 0.18% | 0.36% | -1.5% | 1.16% | 0.9% | -0.14% | 0.15%
12 | Cc1cc(O)cc(C)c1/C=C/c1cncc(C(N)=O)c1 | 1.41% | 2.84% | 3.26% | 0.63% | 1.61% | 3.58% | 4.03% | -0.7% | 2.41% | 1.21%
13 | CC1=C(C(=O)Nc2ccc3[nH]nc(C)c3c2)C(c2ccc(C(F)(F)F)cc2)CC(=O)N1 (stereo not given) | 1.51% | 4.22% | 7.29% | 2.58% | 6.22% | 7.14% | 10.2% | 1.85% | 9.04% | 2.28%
14 | CN(c1ccc(NC(=O)NCCN2CCOCC2)cc1)c1ccnc(Nc2ccc(CS(C)(=O)=O)cc2)n1 | 0.92% | 0.98% | 2.06% | 0.44% | 2.44% | 5.26% | 4.21% | -0.8% | 2.52% | 0.77%
15 | CNC(=O)c1sc(-n2cnc3cc(OC)c(OC)cc32)cc1OCc1ccccc1C(F)(F)F | -1.01% | 1.64% | 3.5% | 0.36% | 1.5% | -0.46% | 1.53% | 1.74% | -1.57% | 0.24%
16 | Cc1cc(O)cc(C)c1/C=C/c1cncc(C(=O)OC(C)(C)C)c1 | 1.16% | 2.59% | 3.59% | 0.74% | 2.53% | 3.38% | 5.01% | 0.65% | 0.81% | 3.45%

Row | Compound | inhibition [1] | inhibition [2] | inhibition [3] | inhibition [4] | inhibition [5] | inhibition [6] | inhibition [7] | inhibition [8] | inhibition [9] | inhibition [10]
17 | CNC(=O)c1cncc(/C=C/c2ccccc2C)c1 | 0.23% | 1.9% | 7.47% | 4.11% | 10.4% | 3.69% | 4.46% | 2.83% | 2.46% | 1.79%
18 | N#Cc1ccc2c(-c3ccnc(NC4CC4)n3)c(-c3ccc(F)cc3)nn2c1 | -1.23% | -0.21% | 1.61% | -0.1% | -0.13% | -1.07% | 2.32% | -0.43% | -1.71% | -0.22%
19 | FC(F)(F)CNc1nccc(-c2cnn3ncccc23)n1 | 11.2% | 2.33% | 10.8% | 3.62% | 22.9% | 0.9% | 3.37% | 5.19% | 51% | 0.47%
20 | NS(=O)(=O)c1ccc(N/N=C2\C(=O)Nc3ccc(C(=O)NCc4ccncc4)cc32)cc1 | 96.3% | 14% | 52.3% | 47.7% | 79.1% | 8.64% | 58.6% | 2.87% | 36.8% | 1.92%
21 | O=C(O[C@H]1CN[C@H](C#Cc2cc3ncnc(Nc4ccc5c(cnn5Cc5ccccc5)c4)c3s2)C1)N1CCOCC1 | -1.05% | 0.36% | 3.2% | 2.53% | 3.35% | -1.23% | 0.26% | -1.51% | -0.74% | -0.96%
22 | O=C(Nc1n[nH]c2nnc(-c3cccnc3)cc12)C1CC1 | 81.4% | 13.7% | 56.1% | 27.2% | 69.2% | 19.7% | 64.6% | 5.98% | 43.4% | 0.24%
23 | O=C(O[C@H]1CN[C@H](C#Cc2cc3ncnc(Nc4ccc(OCc5cccc(F)c5)c(Cl)c4)c3s2)C1)N1CCOCC1 | -3.23% | 2.11% | 2.33% | 0.49% | -0.57% | 1.23% | -0.42% | -0.15% | -0.4% | 2.68%
24 | CC1(C)CC(n2cnc(-c3ccc(F)cc3)c2-c2ccnc(N)n2)CC(C)(C)N1 | -0.65% | 1.99% | 2.08% | 0.25% | 0.14% | -2.02% | 1.29% | 0.85% | 0.02% | 0.82%
25 | CC1=C(C(=O)Nc2ccc3[nH]ncc3c2)C(c2ccc(F)cc2)N=C(c2ccc(C(F)(F)F)nc2)N1 (stereo not given) | 1.96% | 2.27% | 2.07% | 0.56% | 0.43% | 2.17% | 1.9% | 0.46% | -0.11% | 1.34%
26 | COc1ccccc1-c1cc(/C=C2\C(=O)Nc3ncc(Br)cc32)cc(Br)c1O | 1.11% | 5.08% | 7.62% | 4.84% | 4.91% | 1.08% | 6.64% | 1.63% | 5.09% | 2.35%
27 | CS(=O)(=O)CCNCc1ccc(-c2ccc3ncnc(Nc4ccc(OCc5cccc(C(F)(F)F)c5)cc4)c3c2)o1 | 1.01% | 3.72% | 2.89% | 0.15% | 0.08% | 0.44% | 1.5% | 0.99% | 1.97% | 1.09%
28 | CNC(=O)c1ncccc1Nc1nc(Nc2cc3c(cc2OC)CCCN3C(=O)CN(C)C)nc2[nH]ccc12 | 1.69% | 5.18% | 11.4% | 3.84% | 6.35% | 3.87% | 7.17% | 54.3% | 93.1% | 1.98%
29 | COc1cc(N2CCN(C(C)C)CC2)ccc1Nc1nc(Nc2cccc3ncccc23)c2cc[nH]c2n1 | -2.06% | -0.07% | 1.11% | 1.69% | 4.66% | 1.04% | 8.48% | 4.18% | 20.7% | -0.15%
30 | O=C1Nc2ccccc2/C1=C1\CCc2cc(O)ccc21 | 2.91% | 3.57% | 7.74% | 1.5% | 7.54% | 3.57% | 30.5% | 2.81% | 13.6% | 1.61%
31 | CCS(=O)(=O)c1ccc(OC)c(Nc2ncc(-c3cccc(C(C)=O)c3)o2)c1 | 1.82% | 2.53% | 3.06% | 1.03% | 3.09% | 4.78% | 5.56% | 28.6% | 82.8% | 1.61%

— ChEMBL document CHEMBL1961873, “Compounds: GSK PKIS; Assays: Nanosyn kinase panel” (2012)
